Data from PubChem BioAssay AID743358 (Broad Institute, 2014).
Unmarked numbers belong to inactive results.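 How the source made its calls: active means ATP signal drop in HepG2 cells with fitted half-maximal concentration at most twice the top tested dose; inconclusive means flat curve losing 30 to 70% signal, or poor fit; inactive means the rest.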

Assay: viability loss in HepG2 liver cells – cell-based, luminescence, dry powder, set 9, cytotoxicity control, dose response (AID 743358)
Conditions: ATP luminescence, 72 h; series mostly up to 26 µM; activity change, negative = cytotoxicity: at the top concentration
With CN1c2ccc(-c3cccc(F)c3)cc2[C@H]2[C@H](CCN2C(=O)CCCCCCN)[C@H]1CO the “activity change, negative = cytotoxicity” value was -2.25%. In the case of CC(=O)c1ccc(N2CCN(C(=O)c3ccccc3Cl)CC2)cc1, the “activity change, negative = cytotoxicity” value is reported as -4.95%. With CN1c2ccc(-c3ccc(F)cc3)cc2[C@H]2[C@H](CCN2C(=O)Nc2ccc(F)cc2)[C@H]1CO the “activity change, negative = cytotoxicity” value was 0.957%. For CN1c2ccc(-c3ccc(F)cc3)cc2[C@H]2[C@H](CCN2C(=O)Nc2cc(F)ccc2F)[C@H]1CO, the “activity change, negative = cytotoxicity” value was -1.9% [at 23.5 µM]. With COc1ccccc1NC(=O)N1CC[C@@H]2[C@@H](CO)N(C)c3ccc(-c4ccc(F)cc4)cc3[C@@H]21 the “activity change, negative = cytotoxicity” value was -3.19%. With CC(=O)c1ccc(N2CC3(CN(C(=O)c4ccc5c(c4)OCO5)C3)C2)cc1 the “activity change, negative = cytotoxicity” value was 2.7%. With CN1c2ccc(-c3ccc(F)cc3)cc2[C@H]2[C@H](CCN2C(=O)Cc2cccnc2)[C@H]1CO the “activity change, negative = cytotoxicity” value was -3.17% [at 23.5 µM]. In the case of CN1c2ccc(-c3cccc(F)c3)cc2[C@H]2[C@H](CCN2C(=O)c2ccc3c(c2)OCO3)[C@@H]1CO, the “activity change, negative = cytotoxicity” value is reported as -0.839%. In the case of COc1ccc(NC(=O)N2CC[C@@H]3[C@@H](CO)N(C)c4ccc(-c5ccc(F)cc5)cc4[C@@H]32)cc1, the “activity change, negative = cytotoxicity” value is reported as -3.27%. In the case of CC(=O)c1ccc(N2CCN(C(=O)c3ccc4c(c3)OCO4)CC2)cc1, the “activity change, negative = cytotoxicity” value is reported as -1.15%. With COC(=O)c1ccc(N2CCN(C(=O)c3ccc4c(c3)OCO4)CC2)cc1 the “activity change, negative = cytotoxicity” value was -9.05%. In the case of CNS(=O)(=O)c1ccc(N2CCN(C(=O)c3ccc4c(c3)OCO4)CC2)cc1, the “activity change, negative = cytotoxicity” value is reported as 8.97%. In the case of COc1ccc(NC(=O)N2CC[C@@H]3[C@@H](CO)N(C)c4ccc(-c5cccc(F)c5)cc4[C@@H]32)cc1, the “activity change, negative = cytotoxicity” value is reported as -6.83%. With CCCCCCCC(=O)N1CC[C@@H]2[C@@H](CO)N(C)c3ccc(-c4cccc(F)c4)cc3[C@@H]21 the “activity change, negative = cytotoxicity” value was -3.77%. For CN1c2ccc(-c3ccc(F)cc3)cc2[C@H]2[C@H](CCN2C(=O)Cc2ccccn2)[C@H]1CO, the “activity change, negative = cytotoxicity” value was 11.1%. In the case of CN1c2ccc(-c3cccc(F)c3)cc2[C@H]2[C@H](CCN2C(=O)CCCCCCC(=O)O)[C@H]1CO, the “activity change, negative = cytotoxicity” value is reported as 22%. For CCC(=O)N1CC[C@@H]2[C@@H](CO)N(C)c3ccc(-c4ccc(F)cc4)cc3[C@@H]21, the “activity change, negative = cytotoxicity” value was 12.3% [at 23.5 µM]. For CC(=O)c1ccc(N2CCN(C(=O)c3ccc4c(c3)OCO4)[C@H](C)C2)cc1, the “activity change, negative = cytotoxicity” value was 0.077%. In the case of CC(=O)c1ccc(NCCNC(=O)c2ccc3c(c2)OCO3)cc1, the “activity change, negative = cytotoxicity” value is reported as 12.5%. In the case of CNC(=O)c1ccc(N2CCN(C(=O)c3ccc4c(c3)OCO4)CC2)cc1, the “activity change, negative = cytotoxicity” value is reported as -4.16%. With CC(C)NC(=O)N1CC[C@@H]2[C@@H](CO)N(C)c3ccc(-c4ccc(F)cc4)cc3[C@@H]21 the “activity change, negative = cytotoxicity” value was 3.41%. With CN1c2ccc(-c3cccc(F)c3)cc2[C@@H]2[C@@H](CCN2C(=O)c2ccc3c(c2)OCO3)[C@H]1CO the “activity change, negative = cytotoxicity” value was 3.64%. With CN(C)C(=O)c1ccc(N2CCN(C(=O)c3ccc4c(c3)OCO4)CC2)cc1 the “activity change, negative = cytotoxicity” value was -0.61%. In the case of CCCNC(=O)N1CC[C@@H]2[C@@H](CO)N(C)c3ccc(-c4ccc(F)cc4)cc3[C@@H]21, the “activity change, negative = cytotoxicity” value is reported as 5.94%. In the case of CN1c2ccc(-c3cccc(F)c3)cc2[C@H]2[C@H](CCN2C(=O)Cc2cccnc2)[C@H]1CO, the “activity change, negative = cytotoxicity” value is reported as 2.12%. For CN1c2ccc(-c3cccc(F)c3)cc2[C@H]2[C@H](CCN2C(=O)Cc2ccccc2)[C@H]1CO, the “activity change, negative = cytotoxicity” value was -1.4% [at 23.5 µM]. With CC(=O)c1ccc(N2CCN(C(=O)c3ccccc3F)CC2)cc1 the “activity change, negative = cytotoxicity” value was -2.66%. With COc1ccccc1C(=O)N1CCN(c2ccc(C(C)=O)cc2)CC1 the “activity change, negative = cytotoxicity” value was -1.61%. With CN1c2ccc(-c3cccc(F)c3)cc2[C@@H]2[C@@H](CCN2C(=O)c2ccc3c(c2)OCO3)[C@@H]1CO the “activity change, negative = cytotoxicity” value was -6.13%. With COCC(=O)N1CC[C@@H]2[C@@H](CO)N(C)c3ccc(-c4cccc(F)c4)cc3[C@@H]21 the “activity change, negative = cytotoxicity” value was 3.43%. In the case of COc1ccccc1NC(=O)N1CC[C@@H]2[C@@H](CO)N(C)c3ccc(-c4cccc(F)c4)cc3[C@@H]21, the “activity change, negative = cytotoxicity” value is reported as 19.8% [at 12 µM].
